# PubChem BioAssay AID1159580 (chemical genetic matrix, 2015)
# Hit rate of the full screen: of about 5,500 compounds, about 2,000 (36%) were called active. Inconclusive results (about 18%) are left out. The list shows a part of the results. Values without a mark were called inactive. Cut-off read from the data, not from the text of the source: active = normalized growth mostly below about 0.91 (no sharp cut-off); inconclusive = no clear call, values can overlap the other calls; inactive = mostly above about 0.92.
# Assay: chemical genetic growth profiling, strain panel (AID 1159580);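 note: tested at 20 µM; growth read once vehicle control cultures reached saturation at 30 °C; 1 = growth at the plate median or of vehicle wells; lower values mean less growth of the strain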
# Conditions: growth OD
compound,measurement,setting,value
COP(=S)(OC)Oc1ccc(SC)c(C)c1,normalized growth,"S. cerevisiae deletion strains, locus YJR075W, strain HOC1, hits give low values",1.01
same,normalized growth,"S. cerevisiae deletion strains, locus YKL009W, strain mrt4, hits give low values",0.942
same,normalized growth,"S. cerevisiae deletion strains, locus YKL068W, hits give low values",0.996
same,normalized growth,"S. cerevisiae deletion strains, locus YKL085W, strain MDH1 (second series), hits give low values",0.999
same,normalized growth,"S. cerevisiae deletion strains, locus YKL085W, strain MDH1, hits give low values",0.999
same,normalized growth,"S. cerevisiae deletion strains, locus YKL160W, strain elf1, hits give low values",0.999
same,normalized growth,"S. cerevisiae deletion strains, locus YKL190W, strain CNB1, hits give low values",1
same,normalized growth,"S. cerevisiae deletion strains, locus YKR001C, strain vps1, hits give low values",0.986
same,normalized growth,"S. cerevisiae deletion strains, locus YKR026C, strain gcn3, hits give low values",1.01
same,normalized growth,"S. cerevisiae deletion strains, locus YKR091W, strain srl3, hits give low values",0.995
same,normalized growth,"S. cerevisiae deletion strains, locus YLL001W, strain dnm1, hits give low values",0.986
same,normalized growth,"S. cerevisiae deletion strains, locus YLL026W, hits give low values",0.972
same,normalized growth,"S. cerevisiae deletion strains, locus YLL041C, strain sdh2, hits give low values",1
same,normalized growth,"S. cerevisiae deletion strains, locus YLR027C, strain aat2, hits give low values",0.988
same,normalized growth,"S. cerevisiae deletion strains, locus YLR039C, strain RIC1, hits give low values",1.02
same,normalized growth,"S. cerevisiae deletion strains, locus YLR058C, strain SHM2, hits give low values",1.01
same,normalized growth,"S. cerevisiae deletion strains, locus YLR102C, strain apc9, hits give low values",0.985
same,normalized growth,"S. cerevisiae deletion strains, locus YLR221C, strain rsa3, hits give low values",0.92
same,normalized growth,"S. cerevisiae deletion strains, locus YLR258W, strain gsy2, hits give low values",0.979
same,normalized growth,"S. cerevisiae deletion strains, locus YLR262C, strain YPT6 (second series), hits give low values",0.949
same,normalized growth,"S. cerevisiae deletion strains, locus YLR262C, strain YPT6, hits give low values",1.01
same,normalized growth,"S. cerevisiae deletion strains, locus YLR268W, strain sec22, hits give low values",0.996
same,normalized growth,"S. cerevisiae deletion strains, locus YLR320W, strain mms22, hits give low values",0.857 (active)
same,normalized growth,"S. cerevisiae deletion strains, locus YLR330W, strain CHS5, hits give low values",1.01
same,normalized growth,"S. cerevisiae deletion strains, locus YLR342W, strain FKS1 (second series), hits give low values",0.985
same,normalized growth,"S. cerevisiae deletion strains, locus YLR342W, strain FKS1, hits give low values",0.997
same,normalized growth,"S. cerevisiae deletion strains, locus YLR357W, strain rsc2, hits give low values",1.1
same,normalized growth,"S. cerevisiae deletion strains, locus YLR370C, strain arc18, hits give low values",1.06
same,normalized growth,"S. cerevisiae deletion strains, locus YLR371W, strain rom2, hits give low values",0.989
same,normalized growth,"S. cerevisiae deletion strains, locus YLR384C, strain iki3, hits give low values",1.02
same,normalized growth,"S. cerevisiae deletion strains, locus YLR418C, strain cdc73, hits give low values",0.984
same,normalized growth,"S. cerevisiae deletion strains, locus YML016C, strain PPZ1, hits give low values",1.02
same,normalized growth,"S. cerevisiae deletion strains, locus YML032C, strain rad52, hits give low values",0.979
same,normalized growth,"S. cerevisiae deletion strains, locus YML120C, strain ndi1, hits give low values",0.997
same,normalized growth,"S. cerevisiae deletion strains, locus YML124C, strain tub3, hits give low values",0.985
same,normalized growth,"S. cerevisiae deletion strains, locus YMR058W, strain fet3, hits give low values",0.987
same,normalized growth,"S. cerevisiae deletion strains, locus YMR078C, strain ctf18, hits give low values",0.975
same,normalized growth,"S. cerevisiae deletion strains, locus YMR125W, strain sto1, hits give low values",1.05
same,normalized growth,"S. cerevisiae deletion strains, locus YMR129W, hits give low values",1.01
same,normalized growth,"S. cerevisiae deletion strains, locus YMR205C, strain PFK2, hits give low values",0.947
same,normalized growth,"S. cerevisiae deletion strains, locus YMR223W, strain ubp8, hits give low values",0.982
same,normalized growth,"S. cerevisiae deletion strains, locus YMR231W, strain pep5, hits give low values",1
same,normalized growth,"S. cerevisiae deletion strains, locus YMR263W, strain SAP30, hits give low values",1.01
same,normalized growth,"S. cerevisiae deletion strains, locus YMR307W, strain GAS1, hits give low values",0.908
same,normalized growth,"S. cerevisiae deletion strains, locus YNL067W, strain RPL9B, hits give low values",1.01
same,normalized growth,"S. cerevisiae deletion strains, locus YNL071W, strain lat1, hits give low values",0.879 (active)
same,normalized growth,"S. cerevisiae deletion strains, locus YNL128W, strain TEP1, hits give low values",1.02
same,normalized growth,"S. cerevisiae deletion strains, locus YNL153C, strain GIM3, hits give low values",1.02
same,normalized growth,"S. cerevisiae deletion strains, locus YNL209W, strain ssb2, hits give low values",1.01
same,normalized growth,"S. cerevisiae deletion strains, locus YNL233W, strain BNI4, hits give low values",0.998
same,normalized growth,"S. cerevisiae deletion strains, locus YNL248C, strain rpa49, hits give low values",0.967
same,normalized growth,"S. cerevisiae deletion strains, locus YNL250W, strain rad50, hits give low values",0.987
same,normalized growth,"S. cerevisiae deletion strains, locus YNL271C, strain bni1, hits give low values",0.989
same,normalized growth,"S. cerevisiae deletion strains, locus YNL298W, strain CLA4, hits give low values",0.981
same,normalized growth,"S. cerevisiae deletion strains, locus YNL307C, strain MCK1, hits give low values",0.979
same,normalized growth,"S. cerevisiae deletion strains, locus YNL322C, strain KRE1 (second series), hits give low values",1.01
same,normalized growth,"S. cerevisiae deletion strains, locus YNL322C, strain KRE1, hits give low values",1.02
same,normalized growth,"S. cerevisiae deletion strains, locus YNR049C, strain mso1, hits give low values",1
same,normalized growth,"S. cerevisiae deletion strains, locus YNR052C, strain pop2, hits give low values",0.984
same,normalized growth,"S. cerevisiae deletion strains, locus YOL006C, strain TOP1, hits give low values",1.01
same,normalized growth,"S. cerevisiae deletion strains, locus YOL012C, strain htz1",1.06
same,normalized growth,"S. cerevisiae deletion strains, locus YOL147C, strain pex11, hits give low values",0.985
same,normalized growth,"S. cerevisiae deletion strains, locus YOR001W, strain rrp6, hits give low values",0.99
same,normalized growth,"S. cerevisiae deletion strains, locus YOR061W, strain CKA2, hits give low values",1.01
same,normalized growth,"S. cerevisiae deletion strains, locus YOR069W, strain VPS5, hits give low values",1.01
same,normalized growth,"S. cerevisiae deletion strains, locus YOR070C, strain gyp1, hits give low values",0.978
same,normalized growth,"S. cerevisiae deletion strains, locus YOR080W, strain dia2, hits give low values",1.03
same,normalized growth,"S. cerevisiae deletion strains, locus YOR083W, strain WHI5, hits give low values",0.951
same,normalized growth,"S. cerevisiae deletion strains, locus YOR106W, strain vam3, hits give low values",0.968
same,normalized growth,"S. cerevisiae deletion strains, locus YOR136W, strain idh2, hits give low values",0.985
same,normalized growth,"S. cerevisiae deletion strains, locus YOR144C, strain elg1, hits give low values",0.992
same,normalized growth,"S. cerevisiae deletion strains, locus YOR184W, strain ser1, hits give low values",0.958
same,normalized growth,"S. cerevisiae deletion strains, locus YOR265W, strain rbl2, hits give low values",1.01
same,normalized growth,"S. cerevisiae deletion strains, locus YOR270C, strain vph1, hits give low values",0.791
same,normalized growth,"S. cerevisiae deletion strains, locus YOR290C, strain snf2, hits give low values",0.994
same,normalized growth,"S. cerevisiae deletion strains, locus YOR316C, strain cot1, hits give low values",0.992
same,normalized growth,"S. cerevisiae deletion strains, locus YPL051W, strain arl3, hits give low values",0.96
same,normalized growth,"S. cerevisiae deletion strains, locus YPL055C, strain LGE1, hits give low values",1.01
same,normalized growth,"S. cerevisiae deletion strains, locus YPL078C, strain atp4, hits give low values",0.988
same,normalized growth,"S. cerevisiae deletion strains, locus YPL106C, strain sse1, hits give low values",1.08
same,normalized growth,"S. cerevisiae deletion strains, locus YPL240C, strain hsp82, hits give low values",1.03
same,normalized growth,"S. cerevisiae deletion strains, locus YPL241C, strain CIN2, hits give low values",1.01
same,normalized growth,"S. cerevisiae deletion strains, locus YPR119W, strain clb2, hits give low values",0.981
same,normalized growth,"S. cerevisiae deletion strains, locus YPR141C, strain kar3, hits give low values",0.988
same,normalized growth,"S. cerevisiae deletion strains, locus YPR163C, strain tif3, hits give low values",0.98
same,normalized growth,"S. cerevisiae deletion strains, locus YPR167C, strain met16, hits give low values",0.983
same,normalized growth,"S. cerevisiae deletion strains, strain wtn01, hits give low values",0.989
same,normalized growth,"S. cerevisiae strains, strain wild type, hits give low values",1.01
